# Compounds with a hit are over-represented: about 6.9% of the library has one in this group of screens.
# PLK1 PBD block: inhibitors of human PLK1 polo-box domain binding | P53350 | Plk1 PBD binding of FITC phosphopeptide, fluorescence polarization | Potency, µM, most hits filed as inhibitors | hit rate 2.8% among 360,000; further: series mostly up to about 57 µM; nearly all actives have a fitted effect of over 65% in size
# L3MBTL1 inh: blocks human L3MBTL1; AID 485360; Potency, µM (series often up to 57.1 µM), actives largely listed as inhibitors; hit rate 0.66% among 230,000; Q9Y468; AlphaScreen L3MBTL1–H3K9me1 peptide binding; further: nearly all actives have a fitted effect of over 60% in size
#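 First, the protein-peptide complex forms for 30 min at room temperature (L3MBTL1 50 nM, biotinylated H3K9me1 peptide 75 nM). Next, compounds are pin-transferred and incubated 30 min. Finally, AlphaScreen beads are added and read after 30 min.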
# HP1b binding inh: inhibitors of HP1-beta chromodomain binding to methylated histone tails. hit rate 0.56% among 390,000. AlphaScreen HP1-beta / biotin-H3K9me3 peptide binding. Potency, µM (doses to about 114 µM), hits mostly inhibitors; further: nearly all actives have a fitted effect of over 70% in size
# Target sequence (P83916 whole entry, looked up): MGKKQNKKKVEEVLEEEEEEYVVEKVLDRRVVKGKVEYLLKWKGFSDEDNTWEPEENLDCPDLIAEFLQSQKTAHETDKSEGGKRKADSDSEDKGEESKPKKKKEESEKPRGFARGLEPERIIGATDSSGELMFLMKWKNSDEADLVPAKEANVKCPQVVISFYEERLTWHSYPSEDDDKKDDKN
#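 Compound inhibition of the preformed complex between 50 nM HP1-beta and 50 nM biotinylated H3K9me3 peptide was read by AlphaScreen. Buffer was PBS pH 7.4 with 0.01% Tween-20. Incubations ran 30 min at room temperature, with 10 ug/mL donor/acceptor beads.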
# JMJD2A Tudor inh: inhibitors of human JMJD2A Tudor domain | Potency, µM (top dose mostly 114 µM), hits mostly inhibitors | AID 504339 | hit rate 4.4% among 390,000 | AlphaScreen JMJD2A-Tudor / H3K4me3 peptide binding; further: nearly all actives have a fitted effect of over 50% in size
# BAZ2B block: inhibitors of human BAZ2B bromodomain. hit rate 4.4% among 360,000. AID 504333. AlphaScreen BAZ2B-H3K14Ac peptide displacement. Q9UIF8. Potency, µM (titrated, usually from 114 µM), actives largely listed as inhibitors; further: nearly all actives have a fitted effect of over 60% in size
#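 AlphaScreen displacement of biotin-H3(5-23)K14Ac peptide (50 nM final) from BAZ2B (50 nM final) in PBS pH 7.4, 0.01% Tween-20; complex preformed 30 min RT, then compounds (top 110 uM) 30 min RT, beads 20 min dark.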
# VDR inhibitor: blocks the human vitamin D receptor | VDR-SRC2-3 peptide fluorescence polarization, 2 h | Potency, µM, hits mostly inhibitors | hit rate 0.93% among 400,000 | AID 504847
#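 Reagent solutions, kept cold and dark, are dispensed first; compounds are then pinned in at 23 nl, plates briefly spun, and incubated 2 h at ambient temperature. Inhibition of VDR–SRC2-3 peptide binding is read by fluorescence polarization.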
# Numbers stand for hits; n = inactive; u = inconclusive; x = no result given; [ ] = dose if it differs, or a comment. The call rests on the fitted dose curve; in most records, active means well fitted curve in the direction sought with a large enough effect; inconclusive means small, poorly fitted or top-dose-only effect, or another doubt; inactive means no such curve, though single readings can be large; an effect the other way counts as inactive or inconclusive.
SMILES,PLK1 PBD block,L3MBTL1 inh,HP1b binding inh,JMJD2A Tudor inh,BAZ2B block,VDR inhibitor
COC(=O)c1ccc(-c2ccc(/C=N/N3C(=O)C4C5C=CC(C6CC56)C4C3=O)o2)cc1 (stereo not drawn),n,n,n,u,56.2µM,n
Cc1nn(-c2ccccc2)c2c1C(c1ccccc1)C(C#N)=C(N)O2 (stereo not drawn),27µM,n,n,n[11.4 µM],u,n
Cc1cccnc1C(NC(=O)C1CCN(CCCc2ccccc2)CC1)c1ccc(F)cc1 (stereo not drawn),n,x,x,x,x,x
c1ccc(-c2ccccc2OCCOCCN2CCCCC2)cc1,n,n,u,3.2µM,n,n
CC1CCN(c2nc3c(S(=O)(=O)c4cccc(Cl)c4)nnn3c3ccsc23)CC1,x,x,n,n,u,n
NNc1nc2c(Cl)c(Cl)ccc2s1,n,n,n,10µM,50µM,u
COC(=O)C1=C(C)OC(N)=C(C#N)C1c1ccc(OC)c(OC)c1OC (stereo not drawn),n,n,n,n,n,n
O=C1CSC(=S)N1/N=C/c1cc(Br)ccc1O,x,x,x,x,5.01µM,x
CN(C)c1ccc(/C=C(\C#N)C(=O)c2ccccc2)cc1,n,n,n,n,n,n
CC1CCc2ccccc2N1C(=O)c1cccs1 (stereo not drawn),21.2µM,x,u,56.2µM,n,u
Cc1cc(C)cc(NC(=O)c2nccnc2C(=O)O)c1,n,x,n,79.4µM,u,n
COc1ccc(OC)c(NC(=O)C(C)n2c(=O)c(-c3ccccc3NC(C)=O)nc3ccccc32)c1 (stereo not drawn),x,x,n,n,n,n
CCn1c(-c2cc(-c3cc(OC)ccc3OC)nc3ccccc23)n[nH]c1=S,n,x,n,20µM,u,n
CCn1c(SCC(=O)c2ccc(Cl)cc2)nnc1-c1ccoc1C,n,n,n,50µM,n,u
CCCCC1(C)OC(=O)C(=Cc2ccc(N(C)C)cc2)C(=O)O1 (stereo not drawn),u,n,n,n,u,u
O=C(NCc1ccccc1OC(F)(F)F)C1CCC(=O)N(Cc2ccccn2)C1 (stereo not drawn),11.9µM,x,n,u,n,u
COc1ccc(-n2c(/C=C/c3cc(OC)c(OC)cc3OC)nc3cc4ccccc4cc3c2=O)cc1Cl,x,x,n,u,28µM,n
Nc1ccccc1-c1n[nH]c(=S)s1,u,n,u,28.2µM,u,u
CCN(Cc1ccccc1)Cc1c(O)ccc2c(=O)c(-c3ccccc3OC)c(C(F)(F)F)oc12,x,x,n,n,n,n
CCOc1ccccc1CNC(=O)Cn1ncn2nc(-c3cccs3)cc2c1=O,x,x,n,n,n,n
CC1CC(C(F)F)n2nc(C(=O)O)cc2N1 (stereo not drawn),n,x,n,20µM,n,n
CC(C)(NO)/C(=N\O)c1ccc(Cl)cc1,n,n,n,39.8µM,56.2µM,n
NC(C(=O)O)c1ccc(P(=O)(O)O)cc1 (stereo not drawn),x,x,x,x,x,n
O=C(/C(=C/O)N=Nc1ccc(Cl)cc1)c1ccncc1,u,n,n,u,32µM,u
CCn1c(SCC(=O)c2ccc(C)cc2)nnc1-c1ccoc1C,n,n,n,n,n,n
CCCOC(=O)c1cc(-c2ccc(C=O)o2)ccc1Cl,n,n,n,n,n,n
COc1ccc(NS(=O)(=O)c2cc(NC(=O)[C@H](C)NC(N)=O)ccc2N2CCCC2)cc1,n,n,n,n,x,n
